# Source: PubChem BioAssay (several laboratories)
# The list is not random: actives were taken first. Their share in the collection is about 1.9%.
# H9c2 protect: protects H9c2 cardiomyocytes from peroxide injury; H2O2 injury protection, ATPLite, 2 h; protection from H2O2 cell death, % at 20 µM; 360,000 compounds, 0.63% hits; AID 588492;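 active = compounds giving at least 50% protection of heart cells from peroxide-induced death in the single-dose screen, raw or plate-pattern-corrected value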;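 also: 0% = DMSO wells with peroxide and 100% = DMSO wells without peroxide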
# ATG4B inhibitor: ATG4B (human) cysteine protease inhibition. Q9Y4P1. ATG4B cleavage of LC3-PLA2, NBD-HPC fluorescence, 1 h. inhibition, % at 8.33 µM. 340,000 compounds, 0.51% hits. AID 504462; in the data active = inhibition above about 40%
# PP1 counter: counter-screen for PP5 inhibitors: inhibitors of human PP1-alpha | AID 2235 | 320,000 compounds, 0.9% hits | inhibition, % at 6.7 µM | P62136 | purified PP1alpha, OMFP fluorescence;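 active = inhibition above the mean inhibition of all tested compounds plus 3 SD, computed separately for each screening campaign, cut at about 15% in these data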
# PP5 primary: inhibitors of human protein phosphatase 5 (PP5); P53041; purified PP5c, OMFP substrate fluorescence; inhibition, % at 6.7 µM; 320,000 compounds, 0.18% hits; AID 1987;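 active = inhibition above the campaign's mean inhibition across all tested compounds plus 3 SD, cut at about 9.5% in these data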;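 also: 0% = DMSO only and 100% = 100 µM cantharidin control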
# Target sequence (P53041 whole entry, looked up): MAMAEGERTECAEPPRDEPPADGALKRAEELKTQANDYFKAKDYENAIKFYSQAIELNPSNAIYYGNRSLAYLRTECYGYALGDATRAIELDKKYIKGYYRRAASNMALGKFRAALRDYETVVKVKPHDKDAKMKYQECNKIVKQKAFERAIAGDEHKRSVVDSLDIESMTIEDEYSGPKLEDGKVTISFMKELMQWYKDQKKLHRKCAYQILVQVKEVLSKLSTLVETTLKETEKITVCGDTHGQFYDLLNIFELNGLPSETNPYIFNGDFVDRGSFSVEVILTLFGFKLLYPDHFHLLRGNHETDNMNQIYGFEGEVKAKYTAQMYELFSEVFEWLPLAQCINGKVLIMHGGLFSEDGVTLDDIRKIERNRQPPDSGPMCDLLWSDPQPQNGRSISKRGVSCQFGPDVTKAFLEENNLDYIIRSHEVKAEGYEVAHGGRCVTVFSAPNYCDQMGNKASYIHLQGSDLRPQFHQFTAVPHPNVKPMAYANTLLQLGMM
# PP1 inh confirm: confirmation of human PP1 phosphatase inhibitors. shares compounds with PP1 counter. purified PP1alpha, OMFP substrate fluorescence. inhibition, % at 6.7 µM. 1,900 compounds, 52% hits;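 active = mean PP1 inhibition above a set limit taken from the earlier primary screen, cut at about 15% in these data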
# PP5 counter: PP5 phosphatase inhibition, counter-screen for PP1 inhibitors | purified PP5c, OMFP fluorescence | 1,900 compounds, 4% hits | AID 2360 | inhibition, % at 6.7 µM | shares compounds with PP1 counter;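 active = mean PP5 inhibition over triplicate wells above about 9.5% taken from the earlier PP1 screen, limit read from the data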
# Starred values were filed as active, the others as inactive; nt = not tested or not shown.
SMILES,H9c2 protect,ATG4B inhibitor,PP1 counter,PP5 primary,PP1 inh confirm,PP5 counter
CCCC(=O)NC(c1ccccc1Cl)c1ccc2cccnc2c1O (centres undefined),37,3,20*,4,10,-3
COc1cnc(-c2ccccn2)nc1Oc1ccccc1,-3,-1,23*,0,17*,-3
COc1ccccc1NS(=O)(=O)c1cc([N+](=O)[O-])ccc1N/N=C/c1c(C)[nH]c2ccccc12,-8,15,0,5,nt,nt
CN(CC(=O)Nc1ccccc1N1CCCC1)S(=O)(=O)c1ccc(F)cc1,2,9,74*,1,-20,-3
CCOC(=O)Cc1cc(=O)n2[nH]c(-c3ccccc3)c(-c3ccccc3)c2n1,15,18,39*,4,40*,-1
COc1ccc(CNC(=O)CSc2nccn(-c3ccc(F)c(F)c3)c2=O)cc1,0,-10,0,1,nt,nt
CC(C)(C)NCC(O)COc1cccc2c1CCC(=O)N2 (centres undefined),0,-6,-5,-9,nt,nt
Cc1ccc(C(=O)O/N=C/c2c(N3CCOCC3)n(C)c3ccccc23)cc1,-1,13,21*,3,-1,1
COc1cccc(N=Nc2ccc3cccnc3c2O)c1,11,1,31*,4,25*,-2
C#CCOCCOCCOCCNc1nc(N2CCN(C(=O)[C@H](Cc3ccc(O)cc3)n3cc([C@@H](N)CC(C)C)nn3)CC2)nc(N2CCN(C(=O)[C@H](Cc3cc4ccccc4[nH]3)n3cc([C@@H](N)CC(C)C)nn3)CC2)n1,nt,-12,11,1,nt,nt
COc1cccc(C(O)c2ncc(-c3cccc(F)c3)[nH]2)c1 (centres undefined),-4,nt,nt,nt,nt,nt
Cc1cccc(-c2cc3nc(-c4ccccc4)cc(=O)n3[nH]2)c1,-2,5,23*,0,21*,3
CCn1cc(C(=O)O)c(=O)c2cc(F)c(N3CCN(C)CC3)cc21,1,-17,-4,3,nt,nt
Oc1c(C(Nc2ccccn2)c2ccccn2)ccc2cccnc12 (centres undefined),31,-4,72*,6,76*,0
CCc1ccc2nc(NC(=O)Cn3cnc4ccccc4c3=O)sc2c1,-7,-6,26*,2,29*,-3
O=C(/C=C/c1ccccc1)NC(=S)NNC(=O)c1cccnc1,-7,-4,11,1,nt,nt
CCCn1c(=O)c(C(=O)NNS(=O)(=O)c2ccc(Cl)cc2)c(O)c2ccccc21,-4,4,22*,0,16*,-4
COc1ccc(-c2cc(=O)oc3c(C)c(OCC(=O)N(C)C)ccc23)cc1,4,-6,-1,1,nt,nt
CN(CCCC1CCCC1)C(=O)CC1C(=O)NCCN1Cc1cccc(F)c1F (centres undefined),-2,1,0,3,nt,nt
Cc1ccc(C)c(NC(=O)CSc2nc(N)c(NC(=O)c3cccs3)c(=O)[nH]2)c1,4,-1,nt,nt,nt,nt
CCOc1ccccc1NC(=O)CCNC(=O)N1CC(=O)Nc2ccccc21,7,nt,nt,nt,nt,nt
N=c1n(CCN2CCCCC2)c2ccccc2n1CC(=O)c1ccc(Cl)c(Cl)c1,8,2,27*,-1,-18,0
COC(=O)c1ccc(NC(=O)c2ccc(NC(=O)c3ccco3)cc2)cc1,-9,-6,30*,2,26*,-2
CN(c1ccccc1)S(=O)(=O)c1ccc(NC(=O)c2ccccc2)cc1,0,3,4,-3,nt,nt
CCCn1c(=O)c(C(=O)Nc2ncccc2C)c(O)c2ccccc21,-7,-10,24*,3,21*,-5
SMILES,H9c2 protect,ATG4B inhibitor,PP1 counter,PP5 primary,PP1 inh confirm,PP5 counter
COc1cccc(NC(=O)CCc2c(C)nc3nc(CNC(=O)c4cccc(F)c4)nn3c2C)c1,17,1,-4,0,nt,nt
O=C(NCc1ccncc1)C(=O)N/N=C/c1ccc(OCc2ccccc2)cc1,-14,-2,38*,0,32*,5
CC1CCCC(C)N1CCCNC(=O)Cn1ncc2c3ccccc3n(C)c2c1=O (centres undefined),-1,4,-6,-1,nt,nt
O=Cc1cn(CCC(=O)O)nc1-c1cccc(Br)c1,5,4,-6,0,nt,nt
O=S(=O)(Nc1nc2ccccc2nc1N1CCc2ccccc2C1)c1ccc(Br)cc1,-6,26,5,3,nt,nt
Cc1cccc(NC(=O)COC(=O)c2cccc3c2C(=O)c2ccccc2C3=O)c1C,47,32,5,5,nt,nt
C/C(=N\NC(=O)c1ccccc1O)c1ccc(NC(=O)Cc2ccccc2)cc1,2,2,-3,0,nt,nt
Nc1nc(N)c2cc(Sc3ccc4ccccc4c3)ccc2n1,-17,16,23*,0,11,0
CCCCc1ccc(NS(=O)(=O)c2cccc(C(=O)N3CCNC(=O)C3)c2)cc1,3,-11,nt,nt,nt,nt
Cc1ccc(CNC(=O)c2ccc(N3CCC4(CC3)CC(c3ccccc3)=NO4)c(NC(=O)c3ccco3)c2)cc1,2,-69,20*,3,16*,-2
COc1ccc(/C=N\NC(=O)c2cc(O)c(O)c(O)c2)cc1COc1ccc(C(=O)OCC(C)C)cc1,53*,15,27*,7,25*,0
CCOC(=O)c1cc(-c2cccs2)nc2c1c(C)nn2-c1ccccn1,21,-30,23*,1,25*,-2
Oc1cc2c(cc1CN1CCN(c3ncccn3)CC1)OCO2,3,-5,0,0,nt,nt
CC12CCC(c3c(CO)nn(-c4ccccc4)c31)C2(C)C (centres undefined),-4,-3,1,1,nt,nt
CCOC(=O)c1cc(-c2ccccc2)sc1NC(=O)C(C)N1C(=O)NC(C)(c2ccc(Cl)cc2)C1=O (centres undefined),5,-8,22*,4,11,1
CCn1cc(C(=O)O)c(=O)c2cc(F)c(N3CCN(S(=O)(=O)c4ccc(NC(C)=O)cc4)CC3)cc21,-1,-3,42*,5,32*,-5
O=[N+]([O-])c1ccc(CCNc2cccc3ccccc23)c([N+](=O)[O-])c1,-4,-6,25*,1,24*,-2
O=C1CC(=O)N(CCNc2ncc(C(F)(F)F)cc2Cl)C(=O)N1,0,10,29*,3,-2,-1
Cc1ccc(-c2csc(Cc3nc(-c4ccc5c(c4)CCC(=O)N5)cs3)n2)cc1,-3,-10,36*,4,16*,-2
CC(=O)Nc1cccc(-c2ccnc3c2CC(C(=O)Nc2cccc(Oc4ccccc4)c2)O3)c1 (centres undefined),2,nt,nt,nt,nt,nt
Cc1ccccc1Oc1nc(-c2ccccn2)nc2ccccc12,-6,35,20*,3,16*,0
O=C(CCC(=O)Nc1ccc(F)cc1)N/N=C/c1ccc(O)cc1,0,-4,-3,0,nt,nt
COc1ccc(CC(=O)NCC2CCCN(Cc3ccc(SC)cc3)C2)cc1 (centres undefined),-1,9,-2,2,nt,nt
